Source: PubChem (The Scripps Research Institute Molecular Screening Center)
PPARg SRC-3 ag = agonists of human PPARgamma SRC-3 coactivator recruitment. 200,000 compounds, 0.26% hits. AID 731. activation, % at 8 µM. P37231. biochemical PPARgamma/SRC-3 coactivator recruitment assay; in the data active = activation above about 23%;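 also: 0% = DMSO and 100% = reference agonist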
Target sequence (P37231 whole entry, looked up): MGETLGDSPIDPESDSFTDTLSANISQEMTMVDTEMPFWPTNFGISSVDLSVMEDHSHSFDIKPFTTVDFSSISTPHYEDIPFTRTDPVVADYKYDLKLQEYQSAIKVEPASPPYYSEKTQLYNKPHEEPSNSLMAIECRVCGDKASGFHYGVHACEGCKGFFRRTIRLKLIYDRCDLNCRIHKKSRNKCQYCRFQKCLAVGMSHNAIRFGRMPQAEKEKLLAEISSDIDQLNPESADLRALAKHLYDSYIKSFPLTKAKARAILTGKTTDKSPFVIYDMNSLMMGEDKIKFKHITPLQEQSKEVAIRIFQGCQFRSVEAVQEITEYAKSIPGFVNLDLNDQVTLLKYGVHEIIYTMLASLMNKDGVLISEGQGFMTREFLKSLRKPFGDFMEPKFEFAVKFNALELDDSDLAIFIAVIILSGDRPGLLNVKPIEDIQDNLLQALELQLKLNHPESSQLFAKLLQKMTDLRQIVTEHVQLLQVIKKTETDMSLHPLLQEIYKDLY
PPARg SRC1 recr = PPARgamma-driven SRC-1 recruitment agonism. PPARgamma-SRC-1 coactivator recruitment biochemical assay. activation, % at 8 µM. 200,000 compounds, 0.41% hits. AID 631; in the data active = activation above about 19%;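 also: 0% = DMSO and 100% = reference agonist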
SRC3 TRFRET art = TR-FRET artefact, counter-screen to PPARgamma/SRC-3 agonist assay | TR-FRET ratio at 8 µM | PPARgamma/SRC-3 format; stronger effect = higher value | AID 1048 | 99,000 compounds, 0.39% hits
SRC2 TRFRET art = counter-screen for PPARgamma SRC-2 recruitment agonists: TR-FRET artefact | stronger effect = higher value | TR-FRET ratio at 8 µM | 200,000 compounds, 0.4% hits | AID 1049
PPARg SRC-2 ag = promotes SRC-2 coactivator recruitment by human PPARgamma; PPARgamma LBD-SRC-2 recruitment, biochemical; 200,000 compounds, 0.34% hits; AID 1032; activation, % at 8 µM; P37231; in the data active = activation above about 22%;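 also: 0% = vehicle and 100% = reference agonist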
SRC1 TRFRET art = TR-FRET artefact, counter-screen to PPARgamma/SRC-1 agonist assay; TR-FRET detection artefact counter-screen, emission ratio; stronger effect = higher value; TR-FRET ratio at 8 µM; 99,000 compounds, 0.34% hits; in the data active = TR-FRET ratio above about 2300
* hit, by the source's call. In the library only some 0.9% were active in any assay of this set; here they are far more common. Rule as the data show it, unless noted: active = TR-FRET ratio above about 2000; inactive = the rest.

Results for COc1cc2nc(CN3CCC(C(O)(c4ccccc4)c4ccccc4)CC3)[nH]c(=O)c2cc1OC ?
PPARg SRC-3 ag: 1; PPARg SRC1 recr: 7; SRC3 TRFRET art: 1382; SRC2 TRFRET art: 1234; PPARg SRC-2 ag: -6; SRC1 TRFRET art: 1714

How did COC(=O)CSc1nc(C)c(C(=O)Nc2ccccc2C)c(-c2ccc(Cl)cc2)c1C#N do in these assays?
PPARg SRC-3 ag: -1; PPARg SRC1 recr: -6; SRC3 TRFRET art: 2162*; SRC2 TRFRET art: 1652; PPARg SRC-2 ag: -4; SRC1 TRFRET art: 1720

What do the screens show for `COc1cc2[nH]c(=S)n(NC(=O)c3ccccc3)c(=O)c2cc1OC`?
PPARg SRC-3 ag: 20; PPARg SRC1 recr: 16; SRC2 TRFRET art: 2013*; PPARg SRC-2 ag: 20

How did O=C(CNC(=O)c1ccccc1)OCc1cc(=O)n2cc(Br)ccc2n1 do in these assays?
PPARg SRC-3 ag: -3; PPARg SRC1 recr: 2; SRC3 TRFRET art: 1509; SRC2 TRFRET art: 1547; PPARg SRC-2 ag: 10; SRC1 TRFRET art: 1658

What do the screens show for `O=C(CSc1ccccc1)NCCCN1CCOCC1`?
PPARg SRC-3 ag: -12; PPARg SRC1 recr: 4; SRC2 TRFRET art: 1558; PPARg SRC-2 ag: -3

How did CC(=O)Nc1ccc2nc(NC(=O)COc3cccc(C)c3)sc2c1 do in these assays?
PPARg SRC-3 ag: 2; PPARg SRC1 recr: -8; SRC3 TRFRET art: 1541; SRC2 TRFRET art: 1304; PPARg SRC-2 ag: -1; SRC1 TRFRET art: 1654

What do the screens show for `CCc1nnc(NC(=O)C(CC)c2ccccc2)s1` (stereo not drawn)?
PPARg SRC-3 ag: 3; PPARg SRC1 recr: 0; SRC3 TRFRET art: 1659; SRC2 TRFRET art: 1600; PPARg SRC-2 ag: -2; SRC1 TRFRET art: 1783

How did Cc1ccccc1C(=O)c1cccn1CC(=O)NCCC1=CCCCC1 do in these assays?
PPARg SRC-3 ag: 2; PPARg SRC1 recr: 8; SRC3 TRFRET art: 1388; SRC2 TRFRET art: 1513; PPARg SRC-2 ag: -3; SRC1 TRFRET art: 2753*

How did N#Cc1c(-c2ccco2)nc(SCC(=O)Nc2ccc(S(N)(=O)=O)cc2)[nH]c1=O do in these assays?
PPARg SRC-3 ag: -3; PPARg SRC1 recr: 5; SRC2 TRFRET art: 1576; PPARg SRC-2 ag: 7

How did CN1/C(=C\C(=S)Nc2ccccc2)C(C)(C)c2ccccc21 do in these assays?
PPARg SRC-3 ag: 2; PPARg SRC1 recr: 8; SRC3 TRFRET art: 1715; SRC2 TRFRET art: 1974*; PPARg SRC-2 ag: -1; SRC1 TRFRET art: 1780

Results for CC(C(=O)Nc1ccc(S(=O)(=O)N2CCOCC2)cc1)N1C(=O)C2CC=CCC2C1=O (stereo not drawn) ?
PPARg SRC-3 ag: 0; PPARg SRC1 recr: 2; SRC3 TRFRET art: 1718; SRC2 TRFRET art: 1610; PPARg SRC-2 ag: 1; SRC1 TRFRET art: 1865

Results for COc1ccc(C2CC(c3ccccc3)=NN2C(=O)COC(=O)c2cccc(S(=O)(=O)N(C)C)c2)cc1 (stereo not drawn) ?
PPARg SRC-3 ag: 8; PPARg SRC1 recr: 6; SRC3 TRFRET art: 2064*; SRC2 TRFRET art: 2075*; PPARg SRC-2 ag: 5; SRC1 TRFRET art: 2411*

Results for COc1cccc(Nc2nnc(SCC3CCCCO3)s2)c1 (stereo not drawn) ?
PPARg SRC-3 ag: 7; PPARg SRC1 recr: -4; SRC3 TRFRET art: 1663; SRC2 TRFRET art: 2017*; PPARg SRC-2 ag: -1; SRC1 TRFRET art: 1883

How did Nc1cnn(Cc2ccccc2F)c1 do in these assays?
PPARg SRC-3 ag: 8; PPARg SRC1 recr: 10; SRC3 TRFRET art: 1466; SRC2 TRFRET art: 1544; PPARg SRC-2 ag: -2; SRC1 TRFRET art: 1566

What do the screens show for `O=C(CCc1nnc(Cc2ccc3c(c2)OCO3)o1)NC(c1ccccn1)C(F)(F)F` (stereo not drawn)?
PPARg SRC-3 ag: 0; PPARg SRC1 recr: -1; SRC3 TRFRET art: 1497; SRC2 TRFRET art: 1590; PPARg SRC-2 ag: -6; SRC1 TRFRET art: 1630

How did Cc1ccc(NC(=O)COc2ccc(S(=O)(=O)N3CCOCC3)cc2)cc1 do in these assays?
PPARg SRC-3 ag: -10; PPARg SRC1 recr: -10; SRC2 TRFRET art: 1498; PPARg SRC-2 ag: 0

Results for COc1ccccc1CNC(=O)CCCOc1cc(=O)n(C)c2ccccc12 ?
PPARg SRC-3 ag: 9; PPARg SRC1 recr: 2; SRC2 TRFRET art: 1525; PPARg SRC-2 ag: 8

What do the screens show for `COc1ccc(C2=NN(C(=O)CSc3ncccn3)C(c3ccc(OC)cc3)C2)cc1` (stereo not drawn)?
PPARg SRC-3 ag: -1; PPARg SRC1 recr: 8; SRC3 TRFRET art: 1648; SRC2 TRFRET art: 1601; PPARg SRC-2 ag: 5; SRC1 TRFRET art: 2104

What do the screens show for `COc1cccc(-c2nnc3sc(-c4ccccc4)nn23)c1`?
PPARg SRC-3 ag: 0; PPARg SRC1 recr: 6; SRC3 TRFRET art: 1488; SRC2 TRFRET art: 1625; PPARg SRC-2 ag: 9; SRC1 TRFRET art: 1880

Results for CCOc1cc(/C=N/NC(=O)c2ccc(O)cc2)ccc1Oc1nc(Cl)ncc1F ?
PPARg SRC-3 ag: 5; PPARg SRC1 recr: 13; SRC3 TRFRET art: 1632; SRC2 TRFRET art: 1608; PPARg SRC-2 ag: 9; SRC1 TRFRET art: 2558*

Results for Clc1ccc(-c2cn3cc(Br)ccc3n2)cc1Cl ?
PPARg SRC-3 ag: 8; PPARg SRC1 recr: 7; SRC3 TRFRET art: 1909; SRC2 TRFRET art: 2032*; PPARg SRC-2 ag: 17; SRC1 TRFRET art: 2103

What do the screens show for `CN(C)Cc1c(-c2ccc(Cl)cc2)nc2ccc(Cl)cn12`?
PPARg SRC-3 ag: -5; PPARg SRC1 recr: -7; SRC3 TRFRET art: 1405; SRC2 TRFRET art: 1433; PPARg SRC-2 ag: -7; SRC1 TRFRET art: 1563

How did FC(F)(F)c1nnc2c(Sc3ccc(Cl)cc3)nc3ccccc3n12 do in these assays?
PPARg SRC-3 ag: 3; PPARg SRC1 recr: 32*; SRC2 TRFRET art: 1457; PPARg SRC-2 ag: 9

What do the screens show for `COC(=O)c1ccc(C(=O)OC)c(NC(=O)CCC(=O)O)c1`?
PPARg SRC-3 ag: -7; PPARg SRC1 recr: 7; SRC2 TRFRET art: 1558; PPARg SRC-2 ag: 3

How did N#Cc1ccc(/C=N/N=C(N)N)cc1 do in these assays?
PPARg SRC-3 ag: 26*; PPARg SRC1 recr: 3; SRC2 TRFRET art: 1780; PPARg SRC-2 ag: 7

What do the screens show for `O=C(CSc1nnc2c3ccccc3c3ccccc3c2n1)Nc1ccccc1`?
PPARg SRC-3 ag: 13; PPARg SRC1 recr: 64*; SRC2 TRFRET art: 1585; PPARg SRC-2 ag: 6

What do the screens show for `Cc1cc(C)c(S(=O)(=O)NCCn2c(C)cc3ccccc32)c(C)c1`?
PPARg SRC-3 ag: 21; PPARg SRC1 recr: 9; SRC2 TRFRET art: 2078*; PPARg SRC-2 ag: -1

What do the screens show for `COc1ccccc1C(=O)NCC(=O)OCC(=O)c1ccc2c(c1)-c1ccccc1C2`?
PPARg SRC-3 ag: 8; PPARg SRC1 recr: 4; SRC3 TRFRET art: 2088*; SRC2 TRFRET art: 1874; PPARg SRC-2 ag: 16; SRC1 TRFRET art: 1947

What do the screens show for `CC(=O)N1CC(=O)N=C1SCC(=O)Nc1nc(-c2ccccc2)c(-c2ccccc2)s1`?
PPARg SRC-3 ag: 10; PPARg SRC1 recr: 17; SRC3 TRFRET art: 1929; SRC2 TRFRET art: 1758; PPARg SRC-2 ag: 18; SRC1 TRFRET art: 2356*
